Peg3 promoter = reduces Peg3 promoter-driven luciferase expression in HeLa | 360,000 compounds, 1.7% hits | inhibition, % at 20 µM | HeLa PEG-Prom luciferase reporter, luminescence, overnight;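 active = inhibition of at least 50% at 20 µM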
TWEAK Fn14 block = inhibitors of TWEAK-Fn14 interaction signaling. TWEAK-stimulated Fn14 reporter cells, luciferase luminescence, 8 h. inhibition, % at 10 µM. 360,000 compounds, 2% hits; in the data active = inhibition above about 50%
LMP1 NFkB inh = inhibitors of Epstein-Barr LMP1-induced NF-kappaB reporter | inhibition, % at 12.5 µM | 350,000 compounds, 0.69% hits | LMP1-induced NF-kappaB luciferase reporter cells, luminescence; in the data active = inhibition above about 41%;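 also: 0% = neutral control wells and 100% = reference inhibitor control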
TRPM1 prom inh = inhibitors of MITF-driven TRPM1 promoter in melanoma cells | SK-MEL-5 TRPM1 promoter luciferase, 24 h | inhibition, % at 12.5 µM | 330,000 compounds, 0.83% hits | AID 488899;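 active = mean inhibition across replicates of 60% or more, whatever share of single replicates reaches that level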
TROY signal inh = inhibitors of TROY-dependent NF-kB signaling; Q293 LMP1-TROYcd NF-kB luciferase reporter, 4 h; inhibition, % at 10 µM; 360,000 compounds, 0.98% hits;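 active = compounds whose plate-normalised and pattern-corrected inhibition of the luciferase reporter signal at the single screening dose is 50% or more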
HIF-2a inh = blocks HIF-2a reporter activity; 786-0 RCC cells HIF-2a reporter, luciferase luminescence, overnight; inhibition, % at 18.8 µM; 360,000 compounds, 0.72% hits; AID 624352;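 active = inhibition of the luminescence signal of 40% or more relative to plate controls, in a single-dose primary screen at 18.75 µM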
The depositor's hits bear a star; ! = not active in a repeat. An excerpt weighted towards active compounds, which were near 4% of everything screened.

For COc1ccc(S(=O)(=O)N2CCOC2CNC(=O)C(=O)NCc2ccc(F)cc2)cc1OC (stereo not given) the results were Peg3 promoter 19, TWEAK Fn14 block -30, LMP1 NFkB inh 10, TRPM1 prom inh 5, TROY signal inh -14 and HIF-2a inh 7.
For CCN1CC2([N+](=O)[O-])CC=C(OC)C([N+](=O)[O-])(C1)C2 (stereo not given) the results were Peg3 promoter 13, TWEAK Fn14 block 73*, LMP1 NFkB inh -4, TRPM1 prom inh -3, TROY signal inh -18 and HIF-2a inh -3.
For COc1ccc(C(=O)n2c(N)nc3ccccc32)cc1OC the results were Peg3 promoter -312, TWEAK Fn14 block 7, LMP1 NFkB inh -6, TRPM1 prom inh -48, TROY signal inh -58 and HIF-2a inh -292.
`O=C(Nc1cccc(-c2nc3ccccc3[nH]2)c1)c1cccc(NC(=O)c2ccco2)c1` gave Peg3 promoter 104*, TWEAK Fn14 block 25, LMP1 NFkB inh -1, TRPM1 prom inh 87*, TROY signal inh -19 and HIF-2a inh -51.
CC(C)(C)OC(=O)NCc1ccc(CNC(=O)c2[nH]cnc2C(=O)NC2CCN(C(=O)OC(C)(C)C)CC2)cc1 was read as Peg3 promoter 61*, TWEAK Fn14 block 57*, LMP1 NFkB inh 5, TRPM1 prom inh 21, TROY signal inh 48 and HIF-2a inh 4.
Cc1cc(N2CCN(C)CC2)nc2ccc(NC(=S)N3CCN(c4ccc(F)cc4)CC3)cc12 was read as Peg3 promoter 66*, TWEAK Fn14 block 10, LMP1 NFkB inh 0, TRPM1 prom inh 22, TROY signal inh 29 and HIF-2a inh 19.
`Cc1nc(N2CCN(c3ccccn3)CC2)c2c(C)c(C(=O)N3CCN(c4ccccc4F)CC3)sc2n1` gave Peg3 promoter 72*, TWEAK Fn14 block 23, LMP1 NFkB inh -2, TRPM1 prom inh 6, TROY signal inh 40 and HIF-2a inh 12.
CN(Cc1ccccc1)c1nc(-c2ccc([N+](=O)[O-])cc2)nc2ccccc12 was read as Peg3 promoter 8, TWEAK Fn14 block 3, LMP1 NFkB inh 15, TRPM1 prom inh 2, TROY signal inh -22 and HIF-2a inh -2.
For COCCn1c(C)cc(C(=O)CSc2nnnn2C2CCCC2)c1C the results were Peg3 promoter 36, TWEAK Fn14 block 75*, LMP1 NFkB inh 70*, TRPM1 prom inh 1, TROY signal inh 14 and HIF-2a inh -63.
O=C(NCC(O)c1nc2ccccc2[nH]1)c1cc([N+](=O)[O-])ccc1F (stereo not given) was read as Peg3 promoter 28, TWEAK Fn14 block -20, TROY signal inh -4 and HIF-2a inh 28.
CC(C)CNC(=O)CSc1n[nH]c(=O)n1CCc1ccccc1 was read as Peg3 promoter -2, TWEAK Fn14 block 11, LMP1 NFkB inh 0, TRPM1 prom inh 11, TROY signal inh 4 and HIF-2a inh 13.
`CCOC(=O)CCSc1nc(C)c2cc(C)c(C)cc2n1` gave Peg3 promoter -86, TWEAK Fn14 block 82*, LMP1 NFkB inh 3, TRPM1 prom inh -10 and HIF-2a inh -18.
CC1(C)Cc2c(sc(NC(=O)c3ccc(C(=O)c4ccccc4)cc3)c2C(N)=O)C(C)(C)N1 was read as Peg3 promoter 83*, TWEAK Fn14 block -46, LMP1 NFkB inh -7, TRPM1 prom inh 39, TROY signal inh 16 and HIF-2a inh 25.
For O=C1c2cccc(OCC(=O)N3CCCc4ccccc43)c2CCN1Cc1ccc(Br)cc1 the results were Peg3 promoter 58*, TWEAK Fn14 block 79*, LMP1 NFkB inh 15, TRPM1 prom inh 3, TROY signal inh 36 and HIF-2a inh -15.
Screening CC(C)(C)OC(=O)N(Cc1ccccc1)Cc1ccc(OCc2cccc(NC(=O)C3CC3)c2)cc1 returned Peg3 promoter 9, TWEAK Fn14 block 57*, LMP1 NFkB inh 10, TRPM1 prom inh 21, TROY signal inh 17 and HIF-2a inh -1.
Screening CC(C)(C)C(=O)Nc1ccc(-c2cc3cc(Cl)ccc3o2)cc1 returned Peg3 promoter -105, TWEAK Fn14 block 58*, LMP1 NFkB inh -8, TRPM1 prom inh -13, TROY signal inh 61* and HIF-2a inh -32.
`FC(F)(F)c1cc(CCN2CCNC[C@@H]2CC2CCCCC2)cc(C(F)(F)F)c1` gave Peg3 promoter 96*, TWEAK Fn14 block -3, LMP1 NFkB inh -7, TRPM1 prom inh 64*, TROY signal inh -30 and HIF-2a inh 5.
`COc1cc(OC)c(NC2=CC(=O)C(=O)c3ccccc32)cc1Cl` gave Peg3 promoter 4, TWEAK Fn14 block 18, LMP1 NFkB inh 4, TRPM1 prom inh 99*, TROY signal inh -4 and HIF-2a inh 9.
`COc1ccc(Oc2ccc(/C=C/C(=O)c3cccc(OC)c3)cc2[N+](=O)[O-])cc1` gave Peg3 promoter 114*, TWEAK Fn14 block 60*, LMP1 NFkB inh -2, TRPM1 prom inh 1, TROY signal inh -1 and HIF-2a inh 34.
Screening CCCCN1C(=O)C(CC(=O)NCCc2ccccn2)CC(C(=O)N(C(C)C)C(C)C)=C1C (stereo not given) returned Peg3 promoter 22, TWEAK Fn14 block -1, LMP1 NFkB inh -3, TROY signal inh -30 and HIF-2a inh -7.
For Cc1ccc(Cl)cc1NC(=O)COC(=O)C12CC3CC(CC(C3)C1)C2 the results were Peg3 promoter 44, TWEAK Fn14 block 67*!, LMP1 NFkB inh 1, TRPM1 prom inh 7, TROY signal inh 4 and HIF-2a inh 22.
Cc1ccc2c(c1)c1c3n2CCN(CC(O)CNC(C)C)C3CCC1 (stereo not given) was read as Peg3 promoter 72*, TWEAK Fn14 block 8, LMP1 NFkB inh -7, TRPM1 prom inh 2, TROY signal inh -9 and HIF-2a inh -9.
For C[C@@H]1CN([C@H](C)CO)C(=O)CCCn2cc(nn2)CO[C@H]1CN(C)S(=O)(=O)c1ccccc1F the results were Peg3 promoter 3, TWEAK Fn14 block -32, TROY signal inh -4 and HIF-2a inh 9.
For COc1cccc(/C=C/C(=O)OCC(=O)c2ccccc2)c1OC the results were Peg3 promoter -124, TWEAK Fn14 block 65*, LMP1 NFkB inh -2, TRPM1 prom inh -90, TROY signal inh 51* and HIF-2a inh -76.
`CC(C)CN(C)C(=O)CCc1nnc(Cc2cccc(C(F)(F)F)c2)o1` gave Peg3 promoter -173, TWEAK Fn14 block -2, LMP1 NFkB inh -25, TRPM1 prom inh -60, TROY signal inh -36 and HIF-2a inh -194.

Screening results (PubChem)
